# Source: PubChem BioAssay
# Only some compounds are listed: those with a hit (about 10% of all), similar ones and a draw of the others.
# HEK293 tox: Cytotoxic Profiling in HEK 293 Cell Line of Diverse Libraries Using Quantitative High-Throughput Screening | Potency, µM (series often up to 115 µM), without a hit: at the top dose activity change, negative = cytotoxicity, actives largely listed as inhibitors | AID 1345083, 2018 | HEK 293 viability, ATP luminescence (CellTiter-Glo), 48-72 h | 6.6% of 94,000 active; further: on the % scale 0 is the no-effect control and ±100 the full control effect; nearly all actives have a fitted effect of over 60% in size
#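 Pintool-delivered compounds were incubated with HEK 293 cells (250 cells/well) at 37 degree Celsius for 48 or 72 hr. ATP-dependent luminescence (CellTiter-Glo) then reported remaining viable cells.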
# 3T3 cytotox: Cytotoxic Profiling in NIH 3T3 Cell Line of Diverse Libraries Using Quantitative High-Throughput Screening | NIH 3T3 viability, CellTiter-Glo ATP luminescence, 48-72 h | Potency, µM (highest dose often 96.7 µM), for the others: top-dose activity change, negative = cytotoxicity, usual class: inhibitors | 4.3% of 94,000 active; further: on the % scale 0 is the no-effect control and ±100 the full control effect; nearly all actives have a fitted effect of over 55% in size
#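 Cytotoxicity was measured by CellTiter-Glo ATP luminescence after 48 or 72 h compound exposure at 37 °C. Mouse NIH 3T3 fibroblasts were seeded at 400 cells/well and dosed by 23 nL pin transfer.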
# FLuc inh: Firefly luciferase inhibition profiling of diverse chemical library using quantitative high-throughput screening | Luciferin 4-monooxygenase (Photinus pyralis), P08659 | purified P. pyralis luciferase, luminescence, biochemical | Potency, µM (series often up to 115 µM), hits mostly inhibitors | 2.5% of 76,000 active | AID 1347043, 2019; further: on the % scale 0 is the no-effect control and ±100 the full control effect; nearly all actives have a fitted effect of over 65% in size
#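 Luminescence read by CCD imaging after purified firefly luciferase (10nM final) was added to substrate buffer holding 10uM D-luciferin and 10uM ATP, pH 7.5, pre-dosed with compound.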
# hNpr1 antagonist: Natriuretic polypeptide receptor (hNpr1) antagonism - Primary qHTS | Potency, µM (series often up to 46.3 µM), inactives show at the highest dose activity change, negative = inhibition, usual class: inhibitors | 1.6% of 76,000 active | Atrial natriuretic peptide receptor 1 (Homo sapiens), P16066 | HEK293 hNpr1 GloSensor cGMP, ANP-stimulated luminescence; calls by dose curve; further: on the % scale 0 is the no-effect control and ±100 the full control effect; nearly all actives have a fitted effect of over 60% in size
#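 Compound pre-incubated 30 min at room temperature on GloSensor-loaded HEK293 cells stably carrying hNpr1 and the pGS-40F cGMP biosensor. Stimulation uses hNppA at 0.1 nM final; luminescence is taken at baseline and 20 min post-agonist.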
# GPT2 inh: Primary qHTS assay for inhibitors of Glutamate pyruvate transaminase 2 (GPT2) | AID 1671188, 2021 | Alanine aminotransferase 2 (Homo sapiens), Q8TD30 | 0.25% of 100,000 active | Potency, µM (highest dose often 57.7 µM), for inactives: at the top dose activity change, negative = inhibition, actives largely listed as inhibitors | Recombinant GPT2, coupled pyruvate oxidase/HRP Amplex Red fluorescence; further: on the % scale 0 is the no-effect control and ±100 the full control effect; nearly all actives have a fitted effect of over 60% in size
# Target sequence (Q8TD30 whole entry, looked up): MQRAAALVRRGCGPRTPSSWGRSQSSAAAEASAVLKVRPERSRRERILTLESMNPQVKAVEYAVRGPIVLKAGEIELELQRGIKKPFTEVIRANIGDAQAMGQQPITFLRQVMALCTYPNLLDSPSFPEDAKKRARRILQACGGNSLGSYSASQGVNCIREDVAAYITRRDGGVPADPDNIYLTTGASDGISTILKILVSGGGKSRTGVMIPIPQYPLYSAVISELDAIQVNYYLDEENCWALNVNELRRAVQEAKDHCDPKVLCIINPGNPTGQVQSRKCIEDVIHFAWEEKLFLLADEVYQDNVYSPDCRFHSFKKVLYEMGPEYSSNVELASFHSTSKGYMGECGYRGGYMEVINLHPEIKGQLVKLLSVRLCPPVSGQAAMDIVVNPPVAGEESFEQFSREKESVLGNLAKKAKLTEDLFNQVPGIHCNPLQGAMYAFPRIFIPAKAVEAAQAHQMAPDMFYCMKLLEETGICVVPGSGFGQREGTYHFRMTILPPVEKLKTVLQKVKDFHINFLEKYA
#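 Fluorescence read-out: pyruvate from GPT2 turnover coupled to pyruvate oxidase, HRP and Amplex Red (0.2mM ThPP, 0.2U/mL PO and HRP, 50uM Amplex final). Substrates 250uM a-KG, 2mM L-alanine; enzyme 10ng/uL; 30 min RT.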
# Npr1 antag conf: Natriuretic polypeptide receptor (hNpr1) antagonism - Confirmation; shares compounds with hNpr1 antagonist; Potency, µM (doses to about 57.6 µM), for the others: at the highest dose activity change, negative = inhibition, actives largely listed as inhibitors; HEK293 hNpr1 cGMP GloSensor luminescence, ANP-stimulated; 76% of 1,400 active; calls by dose curve; further: nearly all actives have a fitted effect of over 70% in size
# Npr2 selectivity: Natriuretic polypeptide receptor (hNpr2) antagonism - Subtype selectivity assay; shares compounds with hNpr1 antagonist; HEK293 hNpr2 GloSensor cGMP luminescence, CNP-stimulated; Potency, µM (highest dose often 57.6 µM), for the others: at the highest dose activity change, negative = inhibition, hits mostly inhibitors; 67% of 1,400 active; calls by dose curve; further: nearly all actives have a fitted effect of over 70% in size
# FLuc inh counter: Natriuretic polypeptide receptor (hNpr1) antagonism - Confirmation firefly luciferase (FLuc) inhibition counterscreen; shares compounds with hNpr1 antagonist; Potency, µM (highest dose often 57.6 µM), for the others: at the top dose activity change, negative = inhibition, hits mostly inhibitors; purified FLuc enzyme, luminescence, Km substrate; 0.7% of 1,400 active; further: 0% is about no effect
# GloSensor cGMP: Natriuretic polypeptide receptor (hNpr1) antagonism - Counterscreen GloSensor control cell line; AID 1347051, 2019; 69% of 1,400 active; HEK293 GloSensor cGMP, SNP-stimulated, luminescence; Potency, µM (series often up to 57.6 µM), for the others: at the highest dose activity change, negative = inhibition, most hits filed as inhibitors; shares compounds with hNpr1 antagonist; calls by dose curve; further: on the % scale 0 is the no-effect control and ±100 the full control effect; nearly all actives have a fitted effect of over 70% in size
# Numbers without * were called inactive; i = inactive; ? = inconclusive; nt = not tested or not shown; ! = not active in a repeat; [ ] = dose if it differs, or a comment. Unless noted, the call rests on the fitted dose curve; in most records, active means well fitted curve in the direction sought with a large enough effect; inconclusive means small, poorly fitted or top-dose-only effect, or another doubt; inactive means no such curve, though single readings can be large; an effect the other way counts as inactive or inconclusive. Potency means the concentration at half of the fitted maximal effect.
SMILES,HEK293 tox,3T3 cytotox,FLuc inh,hNpr1 antagonist,GPT2 inh,Npr1 antag conf,Npr2 selectivity,FLuc inh counter,GloSensor cGMP
O=C(c1cc(F)cc(F)c1)N1CCC(Cc2nc(-c3ccccc3)no2)CC1,?,?,i,7.1µM*,i,6.1µM*,6.1µM*,-2%,5.4µM*
O=C(Nc1ccccc1F)NC1CCCN(CCn2nc3n(c2=O)CCCC3)C1 (stereo not given),1%,1%,nt,nt,nt,nt,nt,nt,nt
Cc1ccc(CNC(=O)N2CCC(c3noc(-c4ccccc4)n3)C2)cc1 (stereo not given),40µM*,?,i,18µM*,4%,?,24µM*,0%,24µM*
O=c1c2nc(Nc3cccc(F)c3)ccc2ncn1-c1cccnc1,?,?,i,?,4%[88.5 µM],nt,nt,nt,nt
COc1nccc(N2CCC(CC(=O)NCc3ccc(F)c(Cl)c3)CC2)n1,?,?,i,11µM*,-10%,24µM*,22µM*,3%,24µM*
COCc1cc(NCCSCc2ccccc2C)ncn1,?,?,i,11µM*,-3%,22µM*,19µM*,2%,15µM*
O=C1NCc2ccccc2CC12CCCCN2Cc1ccnc2ccccc12 (stereo not given),?,?,nt,nt,i,nt,nt,nt,nt
CC1Oc2ccc(NC(=O)c3ccc(F)cc3)cc2CN(Cc2ccccc2Cl)C1=O (stereo not given),?,?,i,-9%,?,nt,nt,nt,nt
COC(=O)C1=C(C)N=C2SC=C(CC(=O)N3CCCCC3)N2C1c1ccc(Cl)cc1 (stereo not given),?,-28%,i,?,?,?,?,1%,2%
CCNC(=O)N1CC(C(=O)NCc2cccc(C)c2)CC(c2ccc(F)c(C)c2)C1 (stereo not given),?,?,i,22µM*,i,?,?,0%,?
COc1ccc(NC(=O)c2cc3n(n2)CC(c2ccc(Cl)cc2)OC3)cc1 (stereo not given),?,?,?,?,0%,nt,nt,nt,nt
O=C(NCc1ccccc1)N1CCC[C@H](n2c(=O)n(CC3CC3)c3cccnc32)C1,-28%,-24%,i,-4%,?,nt,nt,nt,nt
CCc1ncc2c(=O)n(Cc3ccc(OC)cc3)ccn12,?,-26%,i,10µM*,-11%,12µM*,12µM*,-3%,8.6µM*
O=C(c1csc(N2CCN(c3ccccc3)CC2)n1)N1CCCCCC1,?,?,i,10µM*,3%,22µM*,22µM*,-11%,19µM*
O=C(NCCc1ccccc1)C1CCN(c2cc(C(F)(F)F)ncn2)CC1,-21%,-15%,i,-17%,0%,nt,nt,nt,nt
COc1ccc(NC(=O)N[C@H]2CO[C@H]3[C@@H]2OC[C@H]3OC(=O)Nc2ccc(Oc3ccccc3)cc2)cc1,18µM*,?,i,13µM*,3%,14µM*,17µM*,-10%,12µM*
COc1ccc(OC)c(CN2CCCn3nc(C)c(-c4ccccc4OCc4ccccc4)c32)c1,11µM*,8.9µM*,i,7.1µM*,i,14µM*,19µM*,-1%,12µM*
Cn1cc(-c2ccccc2)cc1C(=O)N1CCCC1,?,-10%,i,-1%,i,nt,nt,nt,nt
COc1ccc(N2CCN(c3nc(C(=O)NCc4ccc(C)c(C)c4)cs3)CC2)cc1,13µM*,?,i,13µM*,-5%,9.7µM*,14µM*,3%,11µM*
COC(=O)[C@@H]1Cc2ncn(Cc3ccc(Cl)cc3)c2CN1C(=O)c1ccc(C(F)(F)F)cc1,?,?,i,-25%,-7%,?,-8%,0%,?
CCc1noc(-c2nnn3c2COC(c2ccc(Cl)cc2)C3)n1 (stereo not given),-27%,?,i,?,i,nt,nt,nt,nt
COc1ccc(-n2c(=O)c(C(=O)N3CCN(c4ncccn4)CC3)nc3cccnc32)cc1,i,-12%,nt,nt,-6%,nt,nt,nt,nt
Cn1cc(CNC(=O)C2CCN(c3nc(-c4ccccc4)nc4c3CCC4)CC2)cn1,i,i,i,6%,-7%,nt,nt,nt,nt
COc1ccc(NC(=O)Cn2c(-c3ccc(Cl)cc3)nc(C)c(CCO)c2=O)cc1,?,-17%,i,-1%,-4%,nt,nt,nt,nt
COc1ccc(OC)c(S(=O)(=O)N[C@H]2CO[C@H]3[C@@H]2OC[C@H]3OC(=O)Nc2cccc(C(F)(F)F)c2)c1,?,?,i,13µM*,-10%,27µM*,22µM*,2%,27µM*
Cc1ccc(C(=O)N2CCN(c3nnc4cccc(C)n34)CC2)cc1C,-18%,-17%,i,5%,i,nt,nt,nt,nt
COc1ccc(N2CC(C(=O)N(C)C)NC2=O)cc1 (stereo not given),-13%[172 µM],-1%[138 µM],i,0%[70.6 µM],i,nt,nt,nt,nt
O=[S+]([O-])(NC1CCCN(Cc2ccc(-c3cncnc3)cc2)C1)c1ccccc1 (stereo not given),?,-19%,nt,nt,-9%,nt,nt,nt,nt
O=C(c1ccccc1F)N1CCC(C(=O)N2CCC(c3nc4ncccc4[nH]3)CC2)CC1,-1%,-11%,nt,nt,i,nt,nt,nt,nt
Cc1ccccc1-c1cnc2[nH]cc(CC(=O)N3CCCC3)c2c1,89µM*,?,i,3.5µM*,0%[88.5 µM],7.9µM*,11µM*,-5%[86.2 µM],7µM*
